Measurements published in the supplement of paper PMC4466140.

B1: unnamed (peptide)
chain: VQKRKLPLPGSIASA

These binders were tested against AgAbp1 (assay: SPOT peptide array binding signal intensity (averaged, normalized) (arbitrary units (background-subtracted, floor 0; scale differs between SH3 domains)); higher = stronger binding of the SH3 domain to the peptide).
Protocol: (§1)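 GST-tagged SH3 domains from S. cerevisiae (Sc), A. gossypii (Ag), C. albicans (Ca) and S. pombe (Sp) were incubated at 10 ug/ml overnight at 4 C on cellulose SPOT membranes carrying 292 synthetic 15-mer peptides mined from the S. cerevisiae proteome (cysteines replaced by serines). Binding was detected with anti-GST antibody, HRP secondary and chemiluminescence, quantified with Genespotter, and reported as normalized spot intensities averaged over biological replicates.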

Row | Binder | SPOT peptide array binding signal intensity
1 | B1 | 40

What follows are binders tested against AgBbc1 in the same assay as above.
Protocol: as §1

Row | Binder | SPOT peptide array binding signal intensity
2 | B1 | 39.2

Each binder was assayed against AgBem1-D1 in the same assay as above.
Protocol: as §1

Row | Binder | SPOT peptide array binding signal intensity
3 | B1 | 7.25

The binders below were run against AgBzz1-D1 in the same assay as above.
Protocol: as §1

Row | Binder | SPOT peptide array binding signal intensity
4 | B1 | 47.8

The binders below were run against AgBzz1-D2 in the same assay as above.
Protocol: as §1

Row | Binder | SPOT peptide array binding signal intensity
5 | B1 | 90.2

These binders were tested against AgCyk3 in the same assay as above.
Protocol: as §1

Row | Binder | SPOT peptide array binding signal intensity
6 | B1 | 0.5

What follows are binders tested against AgFus1 in the same assay as above.
Protocol: as §1

Row | Binder | SPOT peptide array binding signal intensity
7 | B1 | ≤ 0

What follows are binders tested against AgHof1 in the same assay as above.
Protocol: as §1

Row | Binder | SPOT peptide array binding signal intensity
8 | B1 | 24.6

These binders were tested against AgHse1 in the same assay as above.
Protocol: as §1

Row | Binder | SPOT peptide array binding signal intensity
9 | B1 | 58.5

Each binder was assayed against AgLsb1 in the same assay as above.
Protocol: as §1

Row | Binder | SPOT peptide array binding signal intensity
10 | B1 | ≤ 0

These binders were tested against AgLsb4 in the same assay as above.
Protocol: as §1

Row | Binder | SPOT peptide array binding signal intensity
11 | B1 | ≤ 0

What follows are binders tested against AgMyo5 in the same assay as above.
Protocol: as §1

Row | Binder | SPOT peptide array binding signal intensity
12 | B1 | 6.25

The binders below were run against AgNbp2 in the same assay as above.
Protocol: as §1

Row | Binder | SPOT peptide array binding signal intensity
13 | B1 | ≤ 0

These binders were tested against AgRvs167 in the same assay as above.
Protocol: as §1

Row | Binder | SPOT peptide array binding signal intensity
14 | B1 | 0.75

Each binder was assayed against AgSho1 in the same assay as above.
Protocol: as §1

Row | Binder | SPOT peptide array binding signal intensity
15 | B1 | 1.5

The binders below were run against AgSla1-D1-D2 in the same assay as above.
Protocol: as §1

Row | Binder | SPOT peptide array binding signal intensity
16 | B1 | 6.5

What follows are binders tested against AgSla1-D3 in the same assay as above.
Protocol: as §1

Row | Binder | SPOT peptide array binding signal intensity
17 | B1 | ≤ 0

Each binder was assayed against CaAbp1-D1 in the same assay as above.
Protocol: as §1

Row | Binder | SPOT peptide array binding signal intensity
18 | B1 | 419

The binders below were run against CaAbp1-D2 in the same assay as above.
Protocol: as §1

Row | Binder | SPOT peptide array binding signal intensity
19 | B1 | 782

What follows are binders tested against CaBbc1 in the same assay as above.
Protocol: as §1

Row | Binder | SPOT peptide array binding signal intensity
20 | B1 | 442

These binders were tested against CaBem1-D1 in the same assay as above.
Protocol: as §1

Row | Binder | SPOT peptide array binding signal intensity
21 | B1 | 13

The binders below were run against CaBzz1-D1 in the same assay as above.
Protocol: as §1

Row | Binder | SPOT peptide array binding signal intensity
22 | B1 | 94

These binders were tested against CaBzz1-D2 in the same assay as above.
Protocol: as §1

Row | Binder | SPOT peptide array binding signal intensity
23 | B1 | 44.6

The binders below were run against CaCyk3 in the same assay as above.
Protocol: as §1

Row | Binder | SPOT peptide array binding signal intensity
24 | B1 | ≤ 0

These binders were tested against CaFus1 in the same assay as above.
Protocol: as §1

Row | Binder | SPOT peptide array binding signal intensity
25 | B1 | ≤ 0

What follows are binders tested against CaHof1 in the same assay as above.
Protocol: as §1

Row | Binder | SPOT peptide array binding signal intensity
26 | B1 | ≤ 0

These binders were tested against CaHse1 in the same assay as above.
Protocol: as §1

Row | Binder | SPOT peptide array binding signal intensity
27 | B1 | ≤ 0

What follows are binders tested against CaLsb1 in the same assay as above.
Protocol: as §1

Row | Binder | SPOT peptide array binding signal intensity
28 | B1 | ≤ 0

What follows are binders tested against CaLsb4 in the same assay as above.
Protocol: as §1

Row | Binder | SPOT peptide array binding signal intensity
29 | B1 | ≤ 0

What follows are binders tested against CaMyo5 in the same assay as above.
Protocol: as §1

Row | Binder | SPOT peptide array binding signal intensity
30 | B1 | 0.5

These binders were tested against CaNbp2 in the same assay as above.
Protocol: as §1

Row | Binder | SPOT peptide array binding signal intensity
31 | B1 | 70

What follows are binders tested against CaRvs167 in the same assay as above.
Protocol: as §1

Row | Binder | SPOT peptide array binding signal intensity
32 | B1 | 2.17

Each binder was assayed against CaRvs167-3 in the same assay as above.
Protocol: as §1

Row | Binder | SPOT peptide array binding signal intensity
33 | B1 | 4.62

Each binder was assayed against CaSho1 in the same assay as above.
Protocol: as §1

Row | Binder | SPOT peptide array binding signal intensity
34 | B1 | ≤ 0

The binders below were run against CaSla1-D1-D2 in the same assay as above.
Protocol: as §1

Row | Binder | SPOT peptide array binding signal intensity
35 | B1 | 118

What follows are binders tested against CaSla1-D3 in the same assay as above.
Protocol: as §1

Row | Binder | SPOT peptide array binding signal intensity
36 | B1 | ≤ 0

What follows are binders tested against ScAbp1 in the same assay as above.
Protocol: as §1

Row | Binder | SPOT peptide array binding signal intensity
37 | B1 | 100

Each binder was assayed against ScBbc1 in the same assay as above.
Protocol: as §1

Row | Binder | SPOT peptide array binding signal intensity
38 | B1 | 30.1

What follows are binders tested against ScBem1-D1 in the same assay as above.
Protocol: as §1

Row | Binder | SPOT peptide array binding signal intensity
39 | B1 | 16.5

The binders below were run against ScBzz1-D1 in the same assay as above.
Protocol: as §1

Row | Binder | SPOT peptide array binding signal intensity
40 | B1 | 21.2

These binders were tested against ScBzz1-D2 in the same assay as above.
Protocol: as §1

Row | Binder | SPOT peptide array binding signal intensity
41 | B1 | 10

What follows are binders tested against ScCyk3 in the same assay as above.
Protocol: as §1

Row | Binder | SPOT peptide array binding signal intensity
42 | B1 | ≤ 0

The binders below were run against ScFus1 in the same assay as above.
Protocol: as §1

Row | Binder | SPOT peptide array binding signal intensity
43 | B1 | ≤ 0

Each binder was assayed against ScHof1 in the same assay as above.
Protocol: as §1

Row | Binder | SPOT peptide array binding signal intensity
44 | B1 | 0.5

What follows are binders tested against ScHse1 in the same assay as above.
Protocol: as §1

Row | Binder | SPOT peptide array binding signal intensity
45 | B1 | 63

These binders were tested against ScLsb1 in the same assay as above.
Protocol: as §1

Row | Binder | SPOT peptide array binding signal intensity
46 | B1 | ≤ 0

These binders were tested against ScLsb2 in the same assay as above.
Protocol: as §1

Row | Binder | SPOT peptide array binding signal intensity
47 | B1 | ≤ 0

Each binder was assayed against ScLsb3 in the same assay as above.
Protocol: as §1

Row | Binder | SPOT peptide array binding signal intensity
48 | B1 | 525

Each binder was assayed against ScLsb4 in the same assay as above.
Protocol: as §1

Row | Binder | SPOT peptide array binding signal intensity
49 | B1 | 11.5

What follows are binders tested against ScMyo3 in the same assay as above.
Protocol: as §1

Row | Binder | SPOT peptide array binding signal intensity
50 | B1 | ≤ 0

Each binder was assayed against ScMyo5 in the same assay as above.
Protocol: as §1

Row | Binder | SPOT peptide array binding signal intensity
51 | B1 | 1.5

What follows are binders tested against ScNbp2 in the same assay as above.
Protocol: as §1

Row | Binder | SPOT peptide array binding signal intensity
52 | B1 | ≤ 0

The binders below were run against ScPex13 in the same assay as above.
Protocol: as §1

Row | Binder | SPOT peptide array binding signal intensity
53 | B1 | 1

The binders below were run against ScRvs167 in the same assay as above.
Protocol: as §1

Row | Binder | SPOT peptide array binding signal intensity
54 | B1 | 340

These binders were tested against ScSho1 in the same assay as above.
Protocol: as §1

Row | Binder | SPOT peptide array binding signal intensity
55 | B1 | 50

Each binder was assayed against ScSla1-D1-D2 in the same assay as above.
Protocol: as §1

Row | Binder | SPOT peptide array binding signal intensity
56 | B1 | 180

The binders below were run against ScSla1-D3 in the same assay as above.
Protocol: as §1

Row | Binder | SPOT peptide array binding signal intensity
57 | B1 | 32.5

The binders below were run against SpAbp1-D1 in the same assay as above.
Protocol: as §1

Row | Binder | SPOT peptide array binding signal intensity
58 | B1 | 174

Each binder was assayed against SpBbc1 in the same assay as above.
Protocol: as §1

Row | Binder | SPOT peptide array binding signal intensity
59 | B1 | 0.5

What follows are binders tested against SpBzz1-D1 in the same assay as above.
Protocol: as §1

Row | Binder | SPOT peptide array binding signal intensity
60 | B1 | 232

What follows are binders tested against SpBzz1-D2 in the same assay as above.
Protocol: as §1

Row | Binder | SPOT peptide array binding signal intensity
61 | B1 | ≤ 0

What follows are binders tested against SpCyk3 in the same assay as above.
Protocol: as §1

Row | Binder | SPOT peptide array binding signal intensity
62 | B1 | 15

What follows are binders tested against SpHof1 in the same assay as above.
Protocol: as §1

Row | Binder | SPOT peptide array binding signal intensity
63 | B1 | 197

What follows are binders tested against SpHof1-2 in the same assay as above.
Protocol: as §1

Row | Binder | SPOT peptide array binding signal intensity
64 | B1 | 253

These binders were tested against SpHof1-3 in the same assay as above.
Protocol: as §1

Row | Binder | SPOT peptide array binding signal intensity
65 | B1 | 397

The binders below were run against SpHse1 in the same assay as above.
Protocol: as §1

Row | Binder | SPOT peptide array binding signal intensity
66 | B1 | 34.1

The binders below were run against SpLsb1 in the same assay as above.
Protocol: as §1

Row | Binder | SPOT peptide array binding signal intensity
67 | B1 | 50.6

These binders were tested against SpLsb4 in the same assay as above.
Protocol: as §1

Row | Binder | SPOT peptide array binding signal intensity
68 | B1 | 275

The binders below were run against SpMyo1 in the same assay as above.
Protocol: as §1

Row | Binder | SPOT peptide array binding signal intensity
69 | B1 | ≤ 0

Each binder was assayed against SpNbp2 in the same assay as above.
Protocol: as §1

Row | Binder | SPOT peptide array binding signal intensity
70 | B1 | 7

The binders below were run against SpPex13 in the same assay as above.
Protocol: as §1

Row | Binder | SPOT peptide array binding signal intensity
71 | B1 | ≤ 0

What follows are binders tested against SpRvs167 in the same assay as above.
Protocol: as §1

Row | Binder | SPOT peptide array binding signal intensity
72 | B1 | 55.4

These binders were tested against SpSla1-D1-D2 in the same assay as above.
Protocol: as §1

Row | Binder | SPOT peptide array binding signal intensity
73 | B1 | 16.2

These binders were tested against SpSla1-D3 in the same assay as above.
Protocol: as §1

Row | Binder | SPOT peptide array binding signal intensity
74 | B1 | ≤ 0
